{"source": "PubChem BioAssay (EPA / NIEHS)", "note": "Some structures have more than one record in an assay (separate samples or runs), and their calls can disagree. Activity calls are given as the source filed them. How the source made its calls: active means hit-call score of the fitted dose curve at least 0.9, where 1 is the maximum; inactive means score below 0.9."}
{"read-out": "Urokinase-type plasminogen activator receptor (uPAR), PLAUR (gene 5329)", "assay": "BSK_4H_uPAR: BioMAP Diversity Plus: 4H Assay for Urokinase-type plasminogen activator receptor (uPAR) Biomarker Activity (AID 2283030)", "conditions": "primary human endothelial cells (HUVEC); actives raise or lower the signal", "in_short": "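Primary human umbilical vein endothelial cells were exposed to chemical for 24 h before cell-surface uPAR was quantified by ELISA. Activity was fitted bidirectionally against the DMSO negative control baseline.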"}
{"smiles": "O=S(=O)(Cl)C(F)(F)C(F)(F)C(F)(F)C(F)(F)C(F)(F)C(F)(F)C(F)(F)C(F)(F)F", "AC50": "12.1 µM (active)", "outcome": "inactive"}
{"smiles": "C=C(C)C(=O)OCC(F)(F)C(F)(F)C(F)(F)C(F)F", "outcome": "inactive"}
{"smiles": "NC(=O)C(F)(F)C(F)(F)C(F)(F)C(F)(F)C(F)(F)C(F)(F)C(F)(F)F", "outcome": "inactive"}
{"smiles": "NC(=O)C(F)(F)C(F)(F)C(F)(F)C(F)F", "outcome": "inactive"}
{"smiles": "CCOC(C=C(C)CCC=C(C)C)OCC", "AC50": "35.2 µM (active)"}
{"read-out": "Vascular endothelial growth factor receptor 2 (Homo sapiens) (UniProt P35968)", "assay": "BSK_4H_VEGFRII: BioMAP Diversity Plus: 4H Assay for Vascular endothelial growth factor receptor 2 (VEGFR2) Biomarker Activity (AID 2283031)", "conditions": "primary human endothelial cells (HUVEC); actives raise or lower the signal", "in_short": "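Primary human umbilical vein endothelial cells in the BioMAP 4H system were dosed with test chemical, and 24 h later VEGFRII was measured by ELISA. Activity was fitted bidirectionally against DMSO as negative control and baseline.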"}
{"smiles": "O=S(=O)(Cl)C(F)(F)C(F)(F)C(F)(F)C(F)(F)C(F)(F)C(F)(F)C(F)(F)C(F)(F)F", "outcome": "inactive"}
{"smiles": "C=C(C)C(=O)OCC(F)(F)C(F)(F)C(F)(F)C(F)F", "outcome": "inactive"}
{"smiles": "NC(=O)C(F)(F)C(F)(F)C(F)(F)C(F)(F)C(F)(F)C(F)(F)C(F)(F)F", "outcome": "inactive"}
{"smiles": "NC(=O)C(F)(F)C(F)(F)C(F)(F)C(F)F", "outcome": "inactive"}
